# Shown is part of a subset that was picked to be rich in hits.
# Dicer processing: inhibitors of Dicer pre-microRNA processing, primary screen, biochemical, cat-ELCCA, chemiluminescence. Endoribonuclease Dicer (Homo sapiens), Q9UPY3. cat-ELCCA pre-miR-21 Dicer processing; stronger effect = higher value. z-score at 25 µM. hit rate 6% among 47,000; in the data active = z-score above about 3, passing the limit was not always enough;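 note: plate controls were vehicle for no effect and no enzyme for full effect; higher signal means more uncleaved substrate so more Dicer inhibition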
# An asterisk follows results filed as active.
SMILES,Dicer processing
CCOCCOC(=O)C1=C(C)NC2=C(C(=O)CC(C)(C)C2)C1c1ccc(OC)c(O)c1 (stereo not drawn),0.73
N#Cc1c(-c2ccc(Cl)c(Cl)c2)cc(-c2ccc(Cl)cc2)[nH]c1=O,2.1
O=C1CC(c2cccc(Cl)c2)Cc2nc(N3CCN(Cc4ccc5c(c4)OCO5)CC3)ncc21 (stereo not drawn),0.07
Oc1ccccc1/C=N/c1nc(-c2ccccc2Cl)cs1,0.87
COc1ccc(Br)cc1/C=C(\C#N)C(N)=O,1.1
Cc1nn(C)c(-n2ncc(C#N)c2N)c1[N+](=O)[O-],-0.46
CN(C)c1ccc(/C=N/NC(N)=S)cc1C#N,0.03
O=C(O)CC(NC(=O)Cc1cccc2ccccc12)C(=O)O (stereo not drawn),-0.88
CCOC(=O)c1sc(SC)c2c1CC/C(=C\N(C)C)C2=O,-7
CN(C)c1c(F)cc(C(=O)Nc2cc(C(F)(F)F)cc(C(F)(F)F)c2)cc1F,12
NC(=O)c1nn2c(c1Cl)NC(c1ccc(Cl)cc1)CC2C(F)(F)F (stereo not drawn),3.5*
c1ccc(-c2cc(N3CCOCC3)c3ccccc3n2)cc1,1.1
CCN(CC)c1ccc(NS(=O)(=O)c2ccccc2)cc1,4.8*
COc1ccc(-c2nc3n(n2)C(c2ccc(F)cc2)C2=C(CC(C)(C)CC2=O)N3)cc1 (stereo not drawn),0.1
O=[N+]([O-])c1ccc(Oc2cncc(Cl)c2)c(-c2nnc(-c3cccc(Cl)c3)o2)c1,-0.02
C=CCN1C(=O)C(O)(CC(=O)c2c(C)cc(C)cc2C)c2ccccc21 (stereo not drawn),0.2
Cc1[nH]c2ccccc2c1C(=O)CSc1nnc(Cc2cccs2)n1C,3.4*
CN(C)C(=S)SCC(=O)c1ccc(Cl)cc1,4.9*
O=C(CC1SCCNC1=O)Nc1ccc2c(c1)OCO2 (stereo not drawn),-0.95
C=CCOc1ccc(/C(O)=C2/C(=O)C(=O)N(CC3CCCO3)C23C(=O)N(C)c2ccccc23)cc1C (stereo not drawn),5.2*
CCOc1cccc(C2C3=C(Nc4c2c(=O)n(C)c(=O)n4C)c2ccccc2C3=O)c1 (stereo not drawn),-2
Nc1nc(-c2ccc(Br)cc2)cc(C(F)(F)F)n1,0.66
O=C(O)CC(C(=O)O)c1c[nH]c2ccccc12 (stereo not drawn),0.21
CCN(CC)CCn1c(=O)c(Cc2ccc(OC)cc2)nc2ccccc21,-1.2
CC1CN=C(SCc2ccc(Cl)cc2)N1 (stereo not drawn),2.3
SMILES,Dicer processing
Cc1ccc(-c2cc(O)cc3sc(=O)oc23)cc1,8.1*
O=C1ON=C(c2ccccc2)C1C=C1CCCC1 (stereo not drawn),4.2*
CSc1nc(C)nc(N/C=C(\C#N)S(=O)(=O)c2ccc(C)cc2)n1,-2.2
c1ccc(-c2nnc3sc(-c4cccnc4)nn23)cc1,-0.73
COC(=O)C(C)(C)S(=O)(=O)c1ccc(C(F)(F)F)cn1,-0.28
S=C(NNC(=S)NC1CC2CCC1C2)NC1CC2CCC1C2 (stereo not drawn),1.9
Cc1ccc(S(=O)(=O)N/N=C/c2ccc(Cl)cc2)cc1,-0.02
O=C(Nc1nc2ccccc2n1CCN1CCOCC1)c1cccc([N+](=O)[O-])c1,0.22
Cn1c(NCCCO)nc2c1c(=O)n(Cc1ccc(Cl)cc1)c(=O)n2C,2.4
COC(=O)c1cccc2cccc(I)c12,-1.2
NNC(=O)CN1C(=O)CSc2ccc(C(F)(F)F)cc21,6.2*
CC(C)NC(=S)NNC(=O)C1CC2CCC1O2 (stereo not drawn),-1.1
CCCCNC(=O)Oc1ccc2sc(=O)oc2c1,-1
Cc1ccc2c(N)c(C(=O)c3ccc(-c4ccccc4)cc3)sc2n1,3.2*
CSC(N)=Nc1ccc(Cl)c(Cl)c1,2.4
C=C(C)CSc1nnc2c3sc4nc(N5CCOCC5)c5c(c4c3ncn12)CC(C)(C)OC5,3.2*
O=C1CC(Cc2ccccc2)C(=O)N1c1ccncc1 (stereo not drawn),-0.5
O=c1c2ccccc2oc2cc(O)ccc12,0.39
CCOC(=O)C(NC(=O)c1cccc(Cl)c1)(Nc1cccc(C(F)(F)F)c1)C(F)(F)F (stereo not drawn),1.9
O=C(Nc1ccc(Cl)cc1)SCc1c(Cl)cccc1Cl,-2.9
CCCc1nnc(N2C(=O)c3oc4ccc(F)cc4c(=O)c3C2c2ccc(OCC)c(OC)c2)s1 (stereo not drawn),0.19
Cc1cccc(C2CC(=O)Nc3nc(N)[nH]c(=O)c32)c1 (stereo not drawn),0.75
CC(C)(C)c1cc2nc(C(F)(F)F)cc(Oc3ccccc3)n2n1,0.23
O=C(CC1(O)C(=O)N(CCc2ccccc2)c2ccc(Br)cc21)c1ccccn1 (stereo not drawn),1.1
CCOC(=O)CCCN1C(=O)c2cccc3cccc(c23)C1=O,5.3*
SMILES,Dicer processing
Nc1cc(=O)[nH]c(SCc2ccc(Cl)cc2Cl)n1,-0.88
O=C(COc1ccccc1)N(Cc1cccs1)C1CCS(=O)(=O)C1 (stereo not drawn),3.1*
O=S(=O)(/C=C/c1ccccc1)c1ccc(F)c(Cl)c1,-0.86
COc1ccccc1NC(=S)N1CC(C)(C)C1=O,-0.45
CN(C)/C=C(\C#N)C(=O)Nc1ccc(F)c(F)c1,-0.44
Cc1ccc(-c2cc3nccc(-c4ccc5c(c4)N(C)C(=O)CO5)n3n2)cc1,0.29
CC1=NN(c2ccc(C)cc2)C(=O)C1=C1SCCS1,-0.81
CCCC(C)NC(=O)Cn1cnc2c1c(=O)n(C)c(=O)n2C (stereo not drawn),1.8
CCOC(=O)C1CCN(C(=O)Nc2ccc(F)cc2F)CC1,-0.78
